Source: PubChem BioAssay
Rab9 promoter act = Rab9 promoter activation | Huh7 Rab9 promoter-luciferase reporter, luminescence, 24 h | AID 485297 | Potency, µM (titrated, usually from 9.22 µM), usual class: activators | 320,000 compounds, 2.8% hits; also: nearly all actives have a fitted effect of over 60% in size
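Using Huh7 cells stably transfected with Rab9 promoter–luciferase, compounds were incubated 24 h at 37 °C, 5% CO2; luciferase luminescence was read 10 min after reagent addition.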
Luc counter = blocks Kinase-Glo luciferase, a counter-screen artifact; Q27757; Kinase-Glo luciferase, ATP luminescence, 8 min; Potency, µM (top dose mostly 38.3 µM), actives largely listed as inhibitors; 200,000 compounds, 0.28% hits; AID 1379; also: nearly all actives have a fitted effect of over 60% in size
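Recombinant Kinase-Glo luciferase, 10 uM ATP (linear range), luciferin; imidazole pH 7.2 / KCl / MgCl2 / Tween / BSA buffer; 8 min RT; luminescence.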
NPC1 promoter act = NPC1 promoter activation; Huh7 NPC1 promoter luciferase reporter, 24 h; Potency, µM (series often up to 9.22 µM), hits mostly activators; 320,000 compounds, 2.4% hits; AID 485313; also: nearly all actives have a fitted effect of over 60% in size
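Huh7 reporter cells (NPC1 promoter driving luciferase) are dosed with compound for 24 h at 37 °C, 5% CO2; luciferase detection reagent is then added and luminescence measured after 10 min at ambient temperature.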
SMN2 splice enh = enhancers of SMN2 splice variant expression. HEK293 SMN2-luciferase splicing reporter, luminescence, 30-36 h. Potency, µM (top dose mostly 46.1 µM), most hits filed as activators. 210,000 compounds, 2.8% hits. AID 1458; also: nearly all actives have a fitted effect of over 55% in size
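HEK293 cells carry an SMN2 minigene-luciferase reporter in which exon 7 inclusion puts luciferase in frame. Cells were seeded at 2000 cells/well, attached for 10-12 hours, then exposed to compounds for 30-36 hours at 37C before ONE-Glo luminescence.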
FLuc modulator = firefly luciferase modulation, counter-screen for miR-21 project. P08659. AID 588342. Potency, µM (doses to about 57.5 µM), usual class: inhibitors. purified FLuc, Km substrates, luminescence inhibition. 360,000 compounds, 6.9% hits; also: nearly all actives have a fitted effect of over 55% in size
Target sequence (P08659 whole entry, looked up): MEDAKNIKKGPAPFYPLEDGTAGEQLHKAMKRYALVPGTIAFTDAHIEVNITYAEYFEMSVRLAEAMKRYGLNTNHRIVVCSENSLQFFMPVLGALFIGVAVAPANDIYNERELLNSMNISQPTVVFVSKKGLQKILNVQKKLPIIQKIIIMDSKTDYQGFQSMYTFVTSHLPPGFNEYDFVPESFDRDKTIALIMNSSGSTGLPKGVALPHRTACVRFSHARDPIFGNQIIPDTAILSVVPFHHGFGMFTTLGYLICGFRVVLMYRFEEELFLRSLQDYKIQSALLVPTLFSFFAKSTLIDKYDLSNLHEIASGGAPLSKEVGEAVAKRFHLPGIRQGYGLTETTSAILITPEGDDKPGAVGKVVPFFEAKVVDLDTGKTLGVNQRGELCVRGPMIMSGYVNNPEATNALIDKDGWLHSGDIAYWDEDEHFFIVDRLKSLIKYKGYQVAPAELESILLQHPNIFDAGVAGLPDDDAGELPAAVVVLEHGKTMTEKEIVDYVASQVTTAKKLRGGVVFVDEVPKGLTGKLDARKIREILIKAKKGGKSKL
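Purified P. pyralis luciferase (10nM final) with 10uM D-luciferin and 10uM ATP (Km levels) in 50mM Tris acetate pH 7.5, 10mM Mg acetate, 0.01% Tween-20, 0.05% BSA; qHTS 6-point titration, ~60 µM downward; luminescence read.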
ELG1 genotoxic = inducers of genotoxicity in HEK293T ELG1-luciferase cells. HEK293T ELG1-luciferase reporter, luminescence, 16 h. Potency, µM (highest dose often 46 µM), usual class: activators. 330,000 compounds, 1.3% hits; also: nearly all actives have a fitted effect of over 60% in size
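ELG1-luciferase HEK293T cells, 2,000/well; compound pinned in; 16 hr, 37 °C, 5% CO2; ONE-Glo, 30 min RT; luminescence on CCD imager.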
A number is an active result; 0 = inactive; ? = inconclusive; - = no result shown; [ ] = dose if it differs, or a comment. This is a sample that favours compounds with a hit; in the whole collection about 7.5% have one here. Calls follow the shape of the dose curve; as a rule, active = well fitted curve in the direction sought with a large enough effect; inconclusive = small, poorly fitted or top-dose-only effect, or another doubt; inactive = no such curve, though single readings can be large; an effect the other way counts as inactive or inconclusive.

SMILES	Rab9 promoter act	Luc counter	NPC1 promoter act	SMN2 splice enh	FLuc modulator	ELG1 genotoxic
O=C(CSc1nnc(Nc2ccccc2)s1)Nc1ccc(S(=O)(=O)N2CCOCC2)cc1	0	0	0	0	10.7µM	0
COC(=O)c1scc(-c2ccc(C)cc2)c1S(=O)(=O)N1CCN(c2ccc(C(C)=O)cc2)CC1	-	-	-	-	0	-
CN(C)/N=C/C=C1\CC/C(=C\c2ccc(Br)cc2)C1=O	?	0	0	0	?	?
O=c1cc(CCl)nc2sc3ccccc3n12	0	0	0	0	0	0
CC(=O)Nc1ccc(S(=O)(=O)Nc2cccc(-c3ccc(N4CCCCCC4)nn3)c2)cc1	-	-	-	-	4.8µM	-
Cc1ccc(Cl)cc1N1CCN(C(=O)Cn2nc(C)n3c(cc4sccc43)c2=O)CC1	-	-	-	0	0	-
CCOc1ccc(-c2cnc3ccccc3n2)cc1	0	-	?	-	0.17µM	0.52µM
COc1ccccc1-n1cnc2cc(NCc3ccccn3)ccc21	0	0	0	0	15µM	0
O=c1c(CCc2ccccc2)nc2cnc(Oc3ccccc3)nc2n1C[C@H]1CCCO1	-	0	-	0	-	-
O=C(Nc1ccc2oc(-c3ccncc3)nc2c1)c1ccc2c(c1)OCO2	0	-	0	-	?	0
O=C(NCc1ccco1)c1cnc2sccn2c1=O	0	0	0	0	0	0
CSc1ccc(CCNC(=O)c2cc3cc(S(=O)(=O)N4CCCCC4)ccc3n2C)cc1	-	-	-	-	0	-
O=C(/C=C/c1ccc(Cl)cc1)N1CCOCC1	?	-	?	-	27µM	0
COc1cc(OC)cc(-c2nc3nc(C)c(CCC(=O)Nc4ccc(Cl)cc4)c(C)n3n2)c1	-	-	-	0	0	-
CCc1ccc(C(=O)Nc2cccc(-c3nn[nH]n3)c2)s1	0	-	0	-	1.51µM	0
CCOc1ccc(Nc2nc(Cc3nnc(SCC(=O)O)o3)cs2)cc1	0	0	0	0	8.49µM	0
CCOC(=O)CC(=O)CSc1ncnc2c1cnn2-c1ccccc1	?	0	?	0	24µM	?
Cc1c(CC(=O)NCc2ccccc2Cl)c(=O)oc2cc(O)ccc12	-	-	-	0	21µM	-
CCOC(=O)c1noc2ncnc(Nc3ccc(F)cc3F)c12	-	-	-	-	0	-
CCN(CC)c1ccc(-n2c(O)c(C=C3N=c4ccccc4=N3)sc2=S)cc1	0	0	0	0	0	0
COC(=O)c1ccc(C(NC(=O)OCc2ccccc2)/C(=C/[C@@H](C)C(=O)NCc2ccc(OC)c(O)c2)c2cccnc2)cc1 (stereo partly drawn)	-	0	-	0	-	-
C/C(=N\Nc1nc2ccccc2[nH]1)c1ccccn1	0	-	?	-	0.85µM	2.5µM
O=C(Nc1cc(Cl)ccc1N1CCOCC1)c1ccc2c(c1)OCCO2	0	0	0	0	?	0
Cc1ccc(C2(C)NC(=O)N(CC(=O)Nc3ccc(-c4nc5ccc(C)cc5s4)cc3)C2=O)cc1 (stereo not drawn)	?	-	1.78µM	-	2.39µM	?
Cc1nonc1NC(=O)c1oc2ccc(F)cc2c1C	?	-	?	-	0	0
SMILES	Rab9 promoter act	Luc counter	NPC1 promoter act	SMN2 splice enh	FLuc modulator	ELG1 genotoxic
COc1cccc(CNC(=O)CN(c2ccc(C(C)C)cc2)S(=O)(=O)c2c(C)noc2C)c1	0	-	0	0	0	0
COc1ccc(C(=O)N/N=C/c2ccc(N3CCOCC3)s2)cc1OC	0	-	0	-	0	0
O=S(=O)(c1ccccc1)N1c2cc(Cl)ccc2Oc2nc3ccccc3nc21	0	0	0	?	13µM	0
CCC(C)c1ccc(NC(=O)c2cccs2)cc1 (stereo not drawn)	0.45µM	0	0.4µM	7.9µM	0.67µM	0.73µM
COc1ccc(C2=C/C(=C\c3ccccc3OC(C)=O)C(=O)O2)cc1	0	-	0	-	?	0
Cc1ccc(C(=O)N=c2sccn2C)cc1C	0	-	0	-	0	0
COc1ccc(NC(=O)c2cccs2)cc1O	?	?	?	?	15.1µM	?
COc1ccc(-n2c(C)cc(C(=O)CSc3ccc(NC(C)=O)cc3)c2C)cc1	0	0	0	0	?	0
O=C(Cc1ccc(-c2ccccc2)cc1)Nc1ncccc1O	?	-	?	-	15µM	?
Cc1ccc(NC(=O)c2nc3nccc(C)n3n2)c(C)c1	?	0	?	11µM	?	?
Fc1ccccc1COc1ccc(/C=N/n2cnnc2)cc1	0	0	0	0	0	0
O=C(CSc1ncc(-c2ccc(Cl)cc2)[nH]1)Nc1ccccc1F	-	-	-	0	?	-
COc1ccc(/C=C/C(=O)C(C(N)=O)=C2SCCS2)cc1	0	0	0	0	9.5µM	0
CS(=O)(=O)N(Cc1ccc(Cl)cc1)c1ccc(C(=O)NCCC2=CCCCC2)cc1	0	0	0	0	0	0
CCCc1cc(=O)oc2c3c(ccc12)OCN(Cc1ccccc1OC)C3	-	-	-	-	0	-
CC(=O)c1cccc(NC(=O)Nc2ccc3c(c2)N(C)C(=O)CS3)c1	0	0	0	0	15µM	0
O=C(NNC(=O)c1ccco1)c1cccc(Br)c1	0	-	0	-	0	0
O=C1N=C(N2CCCCC2)S/C1=C\c1cn[nH]c1-c1ccccc1	0	0	0	?	7.57µM	0
O=C(Nc1ccccc1)Nc1cccc2cccnc12	0	0	0	14µM	6µM	6.3µM
CCOC(=O)N1CCN(C(=O)c2ccc3oc(CCCc4ccccc4)nc3c2)CC1	1.6µM	-	1.6µM	-	6µM	?
CCOc1nc(-c2ccccc2)ccc1-c1noc(-c2ccncc2)n1	0	0	0	0	0	0
Cc1onc(-c2ccccc2)c1C(=O)Nc1ncc([N+](=O)[O-])s1	0	-	0	-	0	0
O=C(Nc1ccc2nn(-c3ccccc3)nc2c1)c1ccco1	3.5µM	0	2.8µM	4µM	?	?
CCOC(=O)c1cc(=O)n2nc(-c3ccc(C)cc3)nc2s1	0	0	0	0	3µM	0
O=C(N/C(=N\O)c1ccccc1)Nc1ccc(Cl)cc1	0	0	0	-	17µM	?
SMILES	Rab9 promoter act	Luc counter	NPC1 promoter act	SMN2 splice enh	FLuc modulator	ELG1 genotoxic
O=C(NCCC1=CCCCC1)c1ccc2c(c1)N(Cc1ccccc1F)C(=O)c1ccccc1S2=O (stereo not drawn)	-	-	-	0	0	-
CCC(Sc1nc2n[nH]c(C)c2c(=N)n1-c1ccc(Br)cc1)C(=O)N(CC)CC (stereo not drawn)	-	-	-	-	0	-
Cc1ccc(-n2ncc3c(N4CCC(C)CC4)ncnc32)cc1C	-	-	-	-	1.5µM	-
COc1ccc(-c2csc(N3CCC(C(N)=O)CC3)n2)cc1	?	-	0	-	21µM	0
Cc1coc2cc3oc(=O)c(CCC(=O)NCc4ccccc4Cl)c(C)c3cc12	-	-	-	0	0	-
CCc1ccc(NC(=O)c2cc3nc(-c4ccc(C)cc4)cc(C(F)(F)F)n3n2)cc1	-	-	-	0	0	-
